Vif-APOBEC3G blk: Vif-A3G binding inhibition; Potency, µM (doses to about 46.1 µM), for the others: top-dose activity, negative = active, hits mostly inhibitors; HeLa A3G-eYFP + Vif (tagged APOBEC3G with the HIV-1 protein that degrades it), YFP fluorescence, overnight; AID 602310; hit rate 0.076% among 410,000; further: potency means the concentration at half of the fitted maximal effect; on the % scale 0 is the no-effect control and ±100 the full control effect; nearly all actives have a fitted effect of over 60% in size
Target sequence (Q9HC16 whole entry, looked up): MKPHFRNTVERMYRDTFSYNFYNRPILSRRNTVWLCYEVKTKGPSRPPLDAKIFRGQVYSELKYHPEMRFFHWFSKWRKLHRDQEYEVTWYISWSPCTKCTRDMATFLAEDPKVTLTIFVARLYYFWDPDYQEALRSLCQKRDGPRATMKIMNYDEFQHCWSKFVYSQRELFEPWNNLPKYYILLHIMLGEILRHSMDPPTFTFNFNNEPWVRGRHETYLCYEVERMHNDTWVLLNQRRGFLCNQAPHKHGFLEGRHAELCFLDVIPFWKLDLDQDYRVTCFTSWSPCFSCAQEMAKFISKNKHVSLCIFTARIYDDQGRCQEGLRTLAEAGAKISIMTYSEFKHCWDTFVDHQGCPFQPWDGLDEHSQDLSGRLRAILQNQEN
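Read-out is eYFP fluorescence (Ex 488/Em 500-530) from Vif-expressing HeLa A3G-eYFP cells; more signal means A3G escaped Vif-mediated degradation. Cells plated overnight, compound pinned in, incubated overnight at 37 deg C.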
TRPML1 agonist: agonists of human TRPML1 channel; hit rate 0.12% among 410,000; AID 624414; activation, % (no concentration beside the values); TRPML1-expressing cells, Ca2+ dye fluorescence, FDSS; in the data active means activation above about 50%; inconclusive means mostly about 30% to 49%; further: 0% is about no effect
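Agonist activity was taken from a 110 s kinetic Ca2+ dye read on the FDSS after pinning compounds onto TRPML1-DL cells. The cells were seeded at 1,500/well with Tet inducer, incubated about 16 h, then dye-loaded at room temperature.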
TRPML1 inh: inhibitors of human TRPML1 channel. Q9GZU1. TRPML1-inducible cells, Ca2+ dye fluorescence, FDSS; stronger effect = lower value; inhibition of EC80 agonist-evoked calcium signal. activity change, negative = inhibition, % (test concentration not listed). hit rate 0.02% among 390,000; in the data active means activity change below about -50%; inconclusive means between about -30% and that limit;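 further: stimulus is agonist 54-4 at its EC80 concentration; on the % scale 0 is the no-effect control and ±100 the full control effect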
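TRPML1-DL cells, Tet-induced overnight (~16 h, 37 °C) at 1,500 cells/well, were loaded with Ca8 no-wash dye plus quencher for 45-90 min at room temperature. Compounds were pinned during FDSS kinetic reading; agonist 54-4 at EC80 (4 uM final) then added.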
Vif-APOBEC3F blk: inhibitors of Vif-A3F interaction. HeLa A3F-eYFP + Vif (tagged APOBEC3F with the HIV-1 protein that degrades it), YFP fluorescence increase. Potency, µM (highest dose often 46.1 µM), inactives show at the highest dose activity, negative = active. hit rate 0.2% among 390,000. AID 602313; further: potency means the concentration at half of the fitted maximal effect; % of control where 0% means no effect; nearly all actives have a fitted effect of over 65% in size
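Fluorescence increase (Ex 488/Em 500-530) after overnight compound treatment at 37 deg C flags inhibition of Vif-driven A3F-eYFP loss in stable HeLa A3F-eYFP/Vif cells seeded overnight beforehand.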
12-LOX inh: ALOX12 (human) lipoxygenase inhibition | purified 12hLO, xylenol orange hydroperoxide absorbance | Potency, µM (titrated, usually from 108 µM), for inactives: top-dose activity change, negative = inhibition, hits mostly inhibitors | hit rate 1.1% among 580,000; further: potency means the concentration at half of the fitted maximal effect; on the % scale 0 is the no-effect control and ±100 the full control effect
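Purified human 12hLO at 150 nM in 25 mM Hepes, 0.01% Triton X-100, pH 7.0, preincubated 15 min at room temperature with compound. Reaction started with 40 uM arachidonic acid, 30 min at room temperature. Hydroperoxide measured by Fe-xylenol orange, 573/405 nm absorbance ratio.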
Glioma ERSR ind: ER stress response induction in glioma. U87-MG GRP78 promoter luciferase reporter, 16 h. Potency, µM, inactives show top-dose activation, hits mostly activators. hit rate 0.02% among 420,000; further: potency means the concentration at half of the fitted maximal effect; series mostly up to about 76 µM; % of control where 0% means no effect; nearly all actives have a fitted effect of over 35% in size
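Stably transfected U87-MG human glioma cells carrying a GRP78-based luminescent sensor were seeded at 1000 cells/well, pin-dosed with compounds and incubated 16 h. Luciferase reagent was then added, and end-point luminescence was read after 10 min at room temperature.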
Active calls of the source: *; u = inconclusive; x = no result shown; ! = a repeat was not active; [ ] = another dose, or the depositor's remark. Sampled rows, rich in hits. Any-hit rate of the full collection: about 1.3%. Unless noted, the call rests on the fitted dose curve; in most records, active means well fitted curve in the direction sought with a large enough effect; inconclusive means small, poorly fitted or top-dose-only effect, or another doubt; inactive means no such curve, though single readings can be large; an effect the other way counts as inactive or inconclusive.

SMILES	Vif-APOBEC3G blk	TRPML1 agonist	TRPML1 inh	Vif-APOBEC3F blk	12-LOX inh	Glioma ERSR ind
Fc1ccc(-c2c[nH]c(=S)n2Cc2ccccc2)cc1	2%	1	5	-3%	50µM*	-4%
COc1cccc(Nc2nc(-c3cc4cc(Cl)ccc4oc3=O)cs2)c1	x	x	x	x	-24%	x
COc1cc(CC(=O)OCc2cccc(Br)c2)cc(OC)c1OC	x	x	x	x	-29%	x
CCCC[n+]1c(/C=C/c2ccc(N(C)C)cc2)sc2ccccc21	0%	4	x	x	x	-7%
CC(Nc1ccc2oc(C(C)(C)C)nc2c1)c1nc(C(C)(C)C)no1 (stereo not drawn)	x	x	x	x	-31%	x
O=C1C(Cl)=C(NCCc2ccccc2)C(=O)c2ccccc21	13µM*	1	11	8.9µM*	4µM*	-15%
COc1ccc(NC2=NC(C(=O)Nc3ccc(C)c(C)c3)CC(=O)N2)cc1 (stereo not drawn)	x	x	x	x	0%	x
COc1ccc(CN(C(=O)c2cccc(C#N)c2)C2CC2)cc1	x	x	x	x	7%	x
O=C1CCCN1CCCNc1nc(NCc2cccs2)nc2ccsc12	-2%	57*	x	x	0%	12%
S=C(NCCSCc1c(Cl)cccc1Cl)Nc1ccccc1	-1%	-1	-11	-5%	35µM*	1%
O=C(O)c1cc(-c2ccc(/C=C3/SC(=S)N(Cc4ccccc4)C3=O)o2)ccc1Cl	-15%	2	11	u	13µM*	0%
CNC(=O)CCn1ncc2cc(OCc3ccccc3-c3ccccc3COC)ccc21	x	x	x	x	1%[176 µM]	x
CCNC(=O)NC(=O)C(C)N(C)CCCCc1ccccc1 (stereo not drawn)	x	x	x	x	2%	x
CC(C)Nc1ncnc2c1CN(C1CCCNC1)C(=O)CN2C (stereo not drawn)	x	x	x	x	4µM*	x
Cc1ccc(NC2(c3nnnn3-c3cccc(C)c3)CCCCC2)cc1	x	x	x	x	79%	x
C#CCOCCOCCOCCNc1nc(N2CCN(C(=O)[C@H]([C@@H](C)CC)n3cc(CCC(=O)O)nn3)CC2)nc(N2CCN(C(=O)[C@H](C)n3cc(CCCN=C(N)N)nn3)CC2)n1	2%	-1	-10	-6%	-19%	-1%
CCOC(=O)c1sc(NC(=O)CCCC(=O)O)c(C#N)c1C	x	x	x	x	6.3µM*	x
Cc1noc(C)c1-c1nccc(N2CCNCC2)n1	x	x	x	x	u	-3%
Cc1ccc(-c2cc(C(=O)OC(C)C(=O)NC3CCCC3)c3ccccc3n2)o1 (stereo not drawn)	x	x	x	x	6.3µM*	x
CCn1c(CSc2nccc(C)n2)nc2cc(NC(=O)c3cccc(Br)c3)ccc21	x	x	x	x	21%	x
COc1cc(NS(=O)(=O)c2ccc(NC(=S)NC(=O)c3ccco3)cc2)ncn1	-1%	-1	-3	4%	u	0%
COc1ccc(C(=O)N2CCN(c3nc4nc(C)ccc4o3)CC2)cc1	x	x	x	x	1%	x
O=C(Nc1ccc(F)cc1)c1ccc2c(Cl)c3c(nc2c1)CCCC3	x	x	x	x	2%	x
O=C1S/C(=C\c2ccc(N3CCOCC3)o2)C(=O)N1Cc1ccc(F)cc1	u	3	3	u	x	-3%
CCCCCCCCSCC(N)=O	x	x	x	x	-10%	x
SMILES	Vif-APOBEC3G blk	TRPML1 agonist	TRPML1 inh	Vif-APOBEC3F blk	12-LOX inh	Glioma ERSR ind
COc1cccc(OC)c1C(=O)Nc1nc(-c2ccccc2)cs1	-8%	0	0	1%	-18%	-1%
Fc1ccc(CCNC(=S)Nc2ccc(Oc3ccccc3)cc2)cc1	x	x	x	x	22µM*	x
COc1ccc2c(C)c(-c3ccc(OC)c(OC)c3)c(=O)oc2c1	x	x	x	x	-54%	x
COc1cc(N2C(=O)C=CC2=O)c(OC)cc1Cl	u	2	41	12%	16µM*	-14%
Cc1noc(-c2ccc3c(c2)OCO3)c1C(=O)NCCSCc1ccccc1	x	x	x	x	20µM*	x
C[C@H](O)[C@@H]1CN2CCc3c([nH]c4ccccc34)[C@@H]2C[C@@H]1N(C)Cc1cc(Cl)cc(Cl)c1	-6%	69*	-4	-3%	u	0%
COC(=O)C1=C(O)/C(=C\c2ccc(CNS(=O)(=O)c3ccc(Cl)cc3)o2)N=C1C	-1%	1	-15	-6%	50µM*	-5%
Oc1ccc(Nc2nc(-c3ccc4ccccc4c3)cs2)cc1	x	x	x	x	18µM*	x
Cc1cnc(C(=O)N2CCOCC(CO)C2)cn1 (stereo not drawn)	x	x	x	x	50µM*	x
O=C(O)c1cccc(OCc2cccc(Cl)c2)c1	x	x	x	x	-5%	x
Cc1ccccc1NC(=O)/C=C/c1ccc([N+](=O)[O-])s1	6.3µM*	0	37	10µM*	x	-14%
CCOc1ccc(OCC)c(C(=O)NCc2coc(-c3cccs3)n2)c1	x	x	x	x	-8%	x
O=C(/C=C\NCC(=O)c1ccccc1)c1ccc2ccccc2c1	-9%	1	-11	-6%	35µM*	3%
Cc1sc(-c2cc3c([nH]c2=O)CC(c2ccccc2)CC3=O)nc1-c1ccc(Cl)cc1 (stereo not drawn)	10µM*	0	9	13µM*	-3%	-5%
CN(Cc1cccnc1)C(=O)CCC[C@H]1NC[C@@H]2C[C@H]1CN(Cc1ccccc1)C2	x	x	x	x	17%	x
Clc1ccccc1Cn1c(/C=C/c2ccco2)nc2ccccc21	10µM*	6	-16	u	u	-3%
Cc1cc(Cl)ccc1NC(=S)NCc1ccc(Cl)cc1	0%	2	3	x	-27%	-3%
O=C(Nc1cc(C(F)(F)F)ccc1-n1cncn1)c1ccc([N+](=O)[O-])o1	u	1	0	13µM*	-9%	u
COc1ccc(OC)c(/C=C2\Cc3ccccc3C2=O)c1	-3%	0	x	x	x	-3%
CCC(C)(Nc1ccccc1)c1nnnn1-c1cccc(C)c1 (stereo not drawn)	x	x	x	x	-45%	x
CCCC(C(=O)Nc1c(C)cccc1C)N1C(=O)C(=O)c2ccccc21 (stereo not drawn)	x	x	x	x	6.3µM*	x
O=C(O)CCc1ccc(S(=O)(=O)Nc2cccc(S(=O)(=O)N3CCCCC3)c2)cc1	x	x	x	x	-5%	x
CS(=O)(=O)N1CCN(c2ccccc2NC(=S)NC(=O)c2cccs2)CC1	1%	0	1	10%	35µM*	-2%
CCc1c(C)sc(NC(=O)C2CCC2)c1C#N	x	x	x	x	13µM*	x
COc1ccc(C(CC(=O)c2ccc(C)cc2)Sc2ccccc2N)cc1 (stereo not drawn)	0%	0	30	-4%	50µM*	4%
